For 41 molecules, Potency results are on record in PubChem BioAssay (Tox21).

Records with an inconclusive call do not appear. Activity calls are given as the source filed them. Calls follow the shape of the full dose curve.

Test [1] addresses Acetylcholinesterase (Homo sapiens) (UniProt P22303). As to the kind of experiment: Acetylcholinesterase (AChE) small molecule antagonists: colormetric cell-based qHTS assay (AID 1347395). Also: nearly all actives have a fitted effect of over 30% in size. The procedure, abridged:
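Neuroblastoma line SH-SY5Y supplied the enzyme; cells were preincubated with compound for 30 min at 37 C and 5% CO2. Acetylthiocholine with DTNB was then added for 90 min at 37 C, and thiocholine was measured by colour.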
On the technique in general: Quantitative high-throughput screening tests each substance at several concentrations.

The target is the same in test [2]. As to the kind of experiment: Acetylcholinesterase (AChE) small molecule antagonists: enzyme-based qHTS assay (AID 1347397). Also: nearly all actives have a fitted effect of over 55% in size. Particulars: Potency: AChE enzyme activity inhibition; outcome: AChE enzyme activity inhibition. A digest of the protocol: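 Absorbance-based detection of thiocholine with DTNB served as the read-out. Recombinant human AChE was exposed to compound for 30 min at RT before a 10 min RT incubation with acetylthiocholine.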

For test [3] the target is unchanged. As to the kind of experiment: Acetylcholinesterase (AChE) small molecule antagonists: fluorescence cell-based qHTS assay (AID 1347398). Also: nearly all actives have a fitted effect of over 50% in size. Particulars: Potency: AChE activity; outcome: AChE activity. A digest of the protocol:
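Fluorimetric cell-based assay: intact SH-SY5Y cells, 30 min compound preincubation at 37 C, acetylthiocholine substrate with thiol probe Thiolite Green, 40 min RT development, fluorescence 490/520 nm.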

Test [4] has the same target. As to the kind of experiment: Acetylcholinesterase (AChE) small molecule antagonists: enzyme-based qHTS assay with human liver microsomes (AID 1347399). Also: nearly all actives have a fitted effect of over 60% in size. The note with it: Potency: qHTS inhibition; outcome: qHTS inhibition. A digest of the protocol: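 Recombinant human AChE (50 mU/mL in the enzyme mix) and human liver microsomes (0.25 mg/mL final) were preincubated with compound and NADPH (0.25 mg/mL final) for 30 min at 37 C. Acetylthiocholine/DTNB was then added; thiocholine was read colorimetrically after 10 min at room temperature.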
Potency is read from the fitted curve at half-maximal effect.

Chain of Acetylcholinesterase (Homo sapiens) (P22303 whole entry, looked up): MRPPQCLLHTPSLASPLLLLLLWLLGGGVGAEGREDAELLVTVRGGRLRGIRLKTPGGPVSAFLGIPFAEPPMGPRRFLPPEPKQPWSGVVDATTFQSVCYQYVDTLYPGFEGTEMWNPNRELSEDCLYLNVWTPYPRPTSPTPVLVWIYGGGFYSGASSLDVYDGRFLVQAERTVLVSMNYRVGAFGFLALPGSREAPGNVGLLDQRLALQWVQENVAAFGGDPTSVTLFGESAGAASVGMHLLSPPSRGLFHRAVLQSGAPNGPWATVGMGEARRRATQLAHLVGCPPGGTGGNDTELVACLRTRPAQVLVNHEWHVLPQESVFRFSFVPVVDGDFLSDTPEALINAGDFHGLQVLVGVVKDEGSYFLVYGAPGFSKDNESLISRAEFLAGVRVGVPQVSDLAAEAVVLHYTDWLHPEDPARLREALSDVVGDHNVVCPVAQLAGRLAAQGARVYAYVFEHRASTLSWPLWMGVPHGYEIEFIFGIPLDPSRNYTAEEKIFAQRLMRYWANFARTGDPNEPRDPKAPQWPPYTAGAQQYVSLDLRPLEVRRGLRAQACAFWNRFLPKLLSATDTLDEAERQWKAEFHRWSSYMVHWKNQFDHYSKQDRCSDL

`O=C1N(c2ccccc2)c2ccccc2C1(Cc1ccncc1)Cc1ccncc1`: the Potency result in test [1], in test [2], in test [3] and in test [4] was “inactive” in each case.
As to `O=CC(=O)c1ccccc1`, the Potency in test [1] was 2 µM (active); in test [2], 5.03 µM (active); in test [3] it was 0.283 µM (active); in test [4] it was 35.6 µM (active).
For the molecule `CN(C)CCOCCO`, the Potency result in test [1], in test [2], in test [3] and in test [4] was “inactive” each time.
Turning to `O=C(O)Cc1ccc(CCNS(=O)(=O)c2ccc(Cl)cc2)cc1`, the Potency result in test [1], in test [2], in test [3] and in test [4] was “inactive” in each case.
Consider `CC(C)(O)Cc1ccccc1`, for which the Potency result in test [1], in test [2], in test [3] and in test [4] was “inactive” in each case.
On to `Cc1cccc2nccnc12`, for which the Potency result in test [1], in test [2], in test [3] and in test [4] was “inactive” in each case.
With `CCCCCCC1(C)CCC(=O)O1` (centres undefined), the Potency entry in test [1], in test [2], in test [3] and in test [4] was “inactive” in each case.
On to `CC(=O)c1ccc2c(c1)Cc1ccccc1-2`, for which the Potency entry in test [1], in test [2], in test [3] and in test [4] was “inactive” throughout.
Take `O=P(O)(O)OCC(O)CO` (centres undefined): the Potency result in test [1], in test [2], in test [3] and in test [4] was “inactive” each time.
Turning to `CC(C)(CCl)c1ccccc1`, the Potency entry in test [1], in test [2], in test [3] and in test [4] was “inactive” in each case.
As to `CCN(Cc1cccc(S(=O)(=O)O)c1)c1ccc(C(=C2C=CC(=[N+](CC)Cc3cccc(S(=O)(=O)O)c3)C=C2)c2ccc(O)cc2S(=O)(=O)[O-])cc1`, the Potency result in test [1], in test [2], in test [3] and in test [4] was “inactive” each time.
Take `CCCCC(CC)C(=O)OC(C)C` (centres undefined): the Potency result in test [1], in test [2], in test [3] and in test [4] was “inactive” in each case.
`O=c1c(-c2ccccc2)c1-c1ccccc1`: the Potency result in test [1], in test [2], in test [3] and in test [4] was “inactive” in each case.
In the case of `CCN(CC)CC`, the Potency entry in test [1], in test [2], in test [3] and in test [4] was “inactive” each time.
With `C[C@@H]1C[C@H]2[C@@H]3C[C@H](F)C4=CC(=O)C(Cl)=C[C@]4(C)[C@@]3(F)[C@@H](O)C[C@]2(C)[C@@]1(O)C(=O)CO`, the Potency result in test [1], in test [2], in test [3] and in test [4] was “inactive” throughout.
`CC(=O)N(c1onc(C)c1C)S(=O)(=O)c1ccc(N)cc1`: the Potency entry in test [1], in test [2], in test [3] and in test [4] was “inactive” throughout.
Consider `Nc1ccnc(=O)[nH]1`, for which the Potency result in test [1], in test [2], in test [3] and in test [4] was “inactive” throughout.
Consider `CCC(C)C(=O)OCCc1ccccc1` (centres undefined), for which the Potency result in test [1], in test [2], in test [3] and in test [4] was “inactive” each time.
For `CCCCCCCC/C=C\CCCCCCCCCCCC(=O)O`, the Potency entry in test [1], in test [2], in test [3] and in test [4] was “inactive” throughout.
In the case of `COc1ccccc1NC(=O)c1cc2ccccc2cc1O`, the Potency entry in test [1], in test [2], in test [3] and in test [4] was “inactive” in each case.
For `COc1ncnc(NS(=O)(=O)c2ccc(N)cc2)c1OC`, the Potency result in test [1], in test [2], in test [3] and in test [4] was “inactive” each time.
As for `CC1CCC(=O)C1=O` (centres undefined), the Potency result in test [1], in test [2], in test [3] and in test [4] was “inactive” each time.
On to `O=C1NC(=O)c2cc([N+](=O)[O-])ccc21`, for which the Potency result in test [1], in test [2], in test [3] and in test [4] was “inactive” throughout.
Regarding `CCN1CCOCC1`, the Potency entry in test [1], in test [2], in test [3] and in test [4] was “inactive” throughout.
`CCCC(c1cc(C(C)(C)C)c(O)cc1C)c1cc(C(C)(C)C)c(O)cc1C`: the Potency entry in test [1], in test [2], in test [3] and in test [4] was “inactive” each time.
With `CCOC(C)(C)C`, the Potency result in test [1], in test [2], in test [3] and in test [4] was “inactive” in each case.
With `C=CC(=O)NC(C)(C)C`, the Potency entry in test [1], in test [2], in test [3] and in test [4] was “inactive” in each case.
As to `CCCCCCCCCCCCCCC1CO1` (centres undefined), the Potency entry in test [1], in test [2], in test [3] and in test [4] was “inactive” in each case.
With `CC[C@@H]1C[C@H](N(Cc2cc(C(F)(F)F)cc(C(F)(F)F)c2)C(C)=O)c2cc(C(F)(F)F)ccc2N1C(=O)OC(C)C`, the Potency entry in test [1], in test [2], in test [3] and in test [4] was “inactive” each time.
For the molecule `COc1ccc2c(c1)c1c3n2CCN(C)C3=NCC1`, the Potency result in test [1], in test [2], in test [3] and in test [4] was “inactive” each time.
On to `CCCCc1ccc(N)cc1`, for which the Potency result in test [1], in test [2], in test [3] and in test [4] was “inactive” throughout.
Consider `Cc1cnc(C)c(C)n1`, for which the Potency entry in test [1], in test [2], in test [3] and in test [4] was “inactive” in each case.
`C=CS(=O)(=O)O`: the Potency entry in test [1], in test [2], in test [3] and in test [4] was “inactive” in each case.
On to `Cc1ccc(S)cc1`, for which the Potency result in test [1], in test [2], in test [3] and in test [4] was “inactive” in each case.
In the case of `Nc1ccc(Cl)c([N+](=O)[O-])c1`, the Potency result in test [1], in test [2], in test [3] and in test [4] was “inactive” each time.
For the molecule `CO[Si](CCCNCCC[Si](OC)(OC)OC)(OC)OC`, the Potency result in test [1], in test [2], in test [3] and in test [4] was “inactive” in each case.
As to `CCOC(=O)/C=C/C(=O)OCC`, the Potency result in test [1], in test [2], in test [3] and in test [4] was “inactive” in each case.
On to `COc1cc2c(cc1OC)C(=O)CC2`, for which the Potency entry in test [1], in test [2], in test [3] and in test [4] was “inactive” each time.
Consider `C[N+]1([O-])CCOCC1`, for which the Potency result in test [1], in test [2], in test [3] and in test [4] was “inactive” in each case.
Take `CCCCCCCC[Si](OCC)(OCC)OCC`: the Potency result in test [1], in test [2], in test [3] and in test [4] was “inactive” in each case.
For `COc1ccc2sc(C(=O)Nc3nnn[nH]3)c(OC(C)C)c2c1`, the Potency result in test [1], in test [2], in test [3] and in test [4] was “inactive” in each case.
